In all, about 33,000 sequences were measured (“E-score (-0.5 to 0.5)”: median about -0.012, highest 2% from about 0.29 on). The sample as a whole holds a higher share of the highest values than the screen did.
biological target: T1, Ybr033w (UniProt P38073); experiment: PBM E-score (8-mer binding enrichment) (E-score (-0.5 to 0.5)); higher = stronger / more preferred TF binding; settings: protein concentration: 200 nM; construct: GST-full length
T1 sequence: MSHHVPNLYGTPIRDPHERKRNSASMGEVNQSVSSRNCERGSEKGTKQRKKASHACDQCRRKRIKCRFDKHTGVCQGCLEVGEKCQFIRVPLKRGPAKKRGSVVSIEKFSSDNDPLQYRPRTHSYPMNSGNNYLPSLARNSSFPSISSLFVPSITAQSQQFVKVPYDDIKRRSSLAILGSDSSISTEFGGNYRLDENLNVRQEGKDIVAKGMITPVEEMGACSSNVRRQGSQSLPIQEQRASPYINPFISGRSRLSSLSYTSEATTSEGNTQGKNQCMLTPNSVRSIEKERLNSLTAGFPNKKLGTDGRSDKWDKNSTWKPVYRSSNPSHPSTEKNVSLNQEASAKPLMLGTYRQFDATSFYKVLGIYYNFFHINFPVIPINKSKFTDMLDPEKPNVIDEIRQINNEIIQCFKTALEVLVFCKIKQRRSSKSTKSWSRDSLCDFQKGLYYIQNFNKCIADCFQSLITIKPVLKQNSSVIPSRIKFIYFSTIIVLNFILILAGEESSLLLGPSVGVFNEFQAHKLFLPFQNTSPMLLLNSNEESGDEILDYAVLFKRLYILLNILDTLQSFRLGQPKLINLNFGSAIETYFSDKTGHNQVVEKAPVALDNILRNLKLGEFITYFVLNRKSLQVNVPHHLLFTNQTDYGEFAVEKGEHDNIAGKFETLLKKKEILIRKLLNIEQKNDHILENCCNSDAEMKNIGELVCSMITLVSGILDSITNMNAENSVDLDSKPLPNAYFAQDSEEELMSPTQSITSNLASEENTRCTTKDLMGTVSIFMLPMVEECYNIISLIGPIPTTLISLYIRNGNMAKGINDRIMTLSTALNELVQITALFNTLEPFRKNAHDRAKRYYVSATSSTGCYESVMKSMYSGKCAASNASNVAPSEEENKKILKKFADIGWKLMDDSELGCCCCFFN
Protocol: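 Universal 'all 10-mer' protein binding microarrays (Agilent AMADID 015681) probed with GST-tagged S. cerevisiae TFs (full-length or DBD) made by in vitro transcription/translation (PURExpress), about 100-200 nM. Bound TF was detected with fluorescent anti-GST. Each ungapped 8-mer (which stands for itself and its reverse complement) is scored by the PBM enrichment score (E-score), a modified Wilcoxon-Mann-Whitney statistic from -0.5 to +0.5, computed with the Universal PBM Analysis Suite. Scale: above 0.35 generally sequence-specific binding.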

Sequence	PBM E-score
CTGGCCGC	-0.0871
ACTTAATC	0.275
ATAAATCC	0.324
CCATAATA	0.264
AGATGTCC	0.0719
GATATTCC	0.417
GAAGATAA	0.319
AGTCCAGC	-0.114
ACTTACCA	0.0956
ACTACTAC	0.153
CTATGATA	0.113
ATTTTCAG	0.148
AAATCTCT	0.152
TACTAGTA	0.377
CCCACCTC	-0.244
CTATATCC	0.159
CAATGCTA	0.115
AATTAAAA	0.112
ACCATGAC	-0.0754
AAGTTGAA	0.0758
TAAATTAA	0.283
CCCATCCA	-0.158
TAACAATA	0.273
TTCCAGAA	0.294
CCGATTAG	-0.131

Sequence	PBM E-score
AGAATTTC	0.0968
AAATATCC	0.273
GTTAATGA	0.12
ATTTCCTG	0.3
CTCAAGTA	0.0799
ATTATTCA	0.231
TAAACTCA	0.147
CCTAAAAG	-0.226
CTGGCCTA	-0.0592
TACAATCA	0.171
ACATTATC	0.219
AGAACAGG	-0.125
GAAAACCC	-0.0428
AAAATAAG	0.207
ATCCATGA	-0.0662
GTAATAGA	0.17
GGGCTGAA	0.0197
GGATAAAA	0.397
CTCTGCTC	-0.16
AACCAGCC	-0.0273
GTGCCACA	-0.302
ACGGTGGC	-0.095
GCACTGTA	0.0862
GCAGCGTA	-0.106
ATTAAATC	0.213

Sequence	PBM E-score
CTCTATCA	-0.0434
AACTACCG	0.0353
ACTTTATG	0.132
AATAATTC	0.386
AAAATTTT	0.293
AATTGATG	0.309
AAGTTTAT	0.333
AAATAAGA	0.16
AAAAAATA	0.278
CGGAAAGA	-0.0353
TGAGCCCA	-0.0977
ATATAAAG	0.211
AACAATCT	0.168
TAATAGTA	0.297
CAAAATAG	0.0554
AATAAAAT	0.304
ATGCGTGG	-0.346
GAATCCGA	-0.108
GCACTTCC	-0.149
CTTTGTGC	-0.00737
GATCAAGA	0.0926
CTACTAAC	0.222
AAATAAAT	0.298
CGAGGTAA	-0.0143
AAATAATG	0.227

Sequence	PBM E-score
CAAATTTA	0.237
GAAAATAC	0.252
TCACACGA	-0.00326
ATTTGGCC	-0.0178
CTCTGCGC	-0.118
ATAGCTTG	-0.0519
GTTATTTA	0.258
AAACACCC	0.0312
CACTTTTA	0.0413
CGAAGCTC	-0.147
ATACATAA	0.309
CTCACGGC	-0.261
ACTATATA	0.309
CCACGAGG	-0.0481
AATTTATC	0.398
ATAATATA	0.321
AGGGAAAT	0.00233
AATAGTAA	0.239
AAGATCCG	-0.0767
AACTAACT	0.126
GGAAAAGA	0.0452
AAGGAAAC	0.0412
GAATTTTA	0.295
CGCAAATC	-0.0144
CCGGAACA	0.447

Sequence	PBM E-score
ATGCCTAC	-0.0813
CGGATGAA	0.371
AAAGTTGC	0.0307
CTGAGCAA	-0.0556
ACTCTAAC	0.17
AGATTAAA	0.295
CAAAAAAC	0.146
AATAGTTC	0.294
GCGGAAGA	0.236
AGAATTCC	0.0767
GAAAATTA	0.331
TCACTAGA	0.12
CGGGGGAG	-0.329
CTATTAAA	0.196
GACATTAC	0.164
CTACAGCA	0.0371
ATTTTATG	0.186
GATCTGCA	-0.215
CCGCGAGC	-0.194
GAAATTGC	0.0471
TTATTAAA	0.283
AGTATTTG	0.159
GATTTTCA	0.205
GATTAAGC	0.104
GGACCGAA	0.061

Sequence	PBM E-score
ACATAATA	0.247
GGAACGAA	0.104
GAAACTTC	0.112
ATCGACAC	-0.0724
CCCAAGAG	-0.146
AGTTAAAA	0.298
ACAATATG	0.199
CTAATTCC	0.0934
TGAAGGAA	0.211
AAATAACA	0.11
ATCGAATC	0.0745
GAACGGAA	0.0333
GATTAACA	0.396
ACAAATTG	0.0817
AGCCCTGG	-0.252
ATAACAAG	0.191
CCGCGCGG	0.104
ATTTTATC	0.325
ACATATTG	0.193
ATGATAAA	0.238
ACTCGAAG	-0.242
GTACGCTA	-0.178
AGAGGAGG	-0.26
GATTAATA	0.328
GATCTTGC	0.0857

Sequence	PBM E-score
TTGAAAAA	0.237
AGGACGGC	-0.235
ATCAATAA	0.321
AACAATAA	0.258
GATTCTGC	0.0635
ATAATAAA	0.366
ACACCGAT	-0.185
GGTATACA	0.00479
ACTAAATA	0.322
CATTCTAA	0.165
CAAGTCTC	-0.0267
CTGCGTGA	0.0319
TATATAAA	0.282
AAGAGGGG	-0.226
ATTTCCCC	-0.0347
CTGGAGAA	-0.115
CTATATAG	0.0604
AATTAACT	0.219
ATTGAAAA	0.289
CTTTTACC	0.101
ATAACGAA	0.229
AACAAACG	0.183
CCCAGTAC	-0.0948
CTCAATGC	-0.0435
CAGGTAGG	-0.052

Sequence	PBM E-score
ACTACTGG	0.017
ACAGGTAC	-0.0953
CACAAATG	0.0361
AGGAATCG	0.116
AGGATTAA	0.361
AAATGTTC	0.346
AACATAAA	0.11
AGTTATGA	0.0811
CATTTCCG	0.12
AAGCCATA	0.0179
ATTATTTG	0.335
ATTAGATC	0.0257
CGCTCTGC	-0.0367
AACTACTA	0.298
TAAGTTAA	0.206
AGAAATAG	0.227
ATTAACGG	0.159
AGTAGTTC	0.307
ACAAAAAA	0.18
ATTTTATA	0.309
CCGCTGCC	-0.418
GCTTATAA	0.147
CATATGCA	0.0648
AATTATCA	0.324
GGCTCTAC	-0.185

Sequence	PBM E-score
ATATATTC	0.326
GAAAGCCA	-0.136
GCGTGAAA	0.0243
TAGTTAAA	0.296
AAATTGAT	0.336
CATATTAG	0.202
CGGCTCAA	0.103
AGAGTCTA	-0.16
CACTTGTC	-0.0719
AGGAAAAA	0.431
CGAATTGC	-0.0195
ACCCAGGC	-0.0962
AATAAAGA	0.267
CGATAATA	0.0851
CCTGAATA	0.186
GAAAATAA	0.304
AGGGTAAG	0.0154
ACGAGGAC	-0.181
GAAAACAA	0.115
GCCGGTTA	-0.0903
ACTTTAGG	-0.0326
ACTCCCCT	-0.002
AATAGTGG	0.0387
TATAAATA	0.289
CTAGAGCC	-0.0992

Sequence	PBM E-score
TCGGAAGA	0.193
CGTTCTGC	0.0161
ACTGTGCA	0.031
GTCCTTGA	-0.0584
ATAAAAAT	0.193
AATCTTAC	0.137
AGGAGACT	-0.0682
GTAGACTA	-0.131
CTGAGACC	-0.291
ATGTGTTA	0.163
ACGTTCTA	-0.0975
AGATTTCC	0.135
AACCCAGT	-0.102
CTTGTAGA	-0.145
AATTAAGA	0.171
AATTAGTC	0.212
GACATATA	0.185
AGAACCGC	0.096
CAGCAAAC	-0.0765
AATAGTGT	0.289
ACATGATC	0.122
ACTTACTC	0.0333
AATGATCA	0.0742
CATGATTC	-0.131
ATAATCCC	0.189

Sequence	PBM E-score
AGGATGCC	-0.102
ATATTTTC	0.342
CAAGTTAG	0.0992
GAGACACC	-0.216
ACAACCAT	0.297
AACCAAAT	0.228
GATGTCAA	0.0645
AATTTTCA	0.252
CTATTCCA	0.17
CAACATCC	-0.07
CAATTTAA	0.27
GGATGAAC	0.292
CTGGAAAC	-0.0702
ATTCCACG	-0.0625
AGATCTGA	-0.108
GGAATAAA	0.296
GAGTAATA	0.334
GAATATGA	0.203
AGGATTAC	0.106
ACGCGCGC	-0.0247
AACAACTT	0.291
GGAAGAAC	0.461
GATTTTCC	0.416
CGGTGCGC	-0.156
AGGTGTAC	0.0056

Sequence	PBM E-score
AAGGGGCT	-0.163
GTCTGAGA	-0.163
ACGATTTA	0.36
TGCTACCA	-0.0533
CAAGAGGC	-0.144
CTGGGAAA	0.135
TGTATTAA	0.272
ATAAAATC	0.226
AGAGCGTC	-0.081
ACGACCAG	-0.158
GTGGAAAA	0.298
AGTGAAAA	0.183
GAGCGCAA	-0.0711
AACCCCGA	-0.0425
AACAACTC	0.0616
CAAATAAC	0.214
CTCCACGA	-0.0474
CGAACAAC	0.077
ATAGTAAT	0.346
ATGACTGG	-0.17
GATCGAGC	-0.00942
ACAATCCC	0.0235
AGATCAAA	0.111
AATATACT	0.279
AAGGGGAT	-0.0478

Sequence	PBM E-score
CCACTACC	-0.149
CTGTTGCC	-0.136
ACGGAACA	0.298
GTTCCGAA	0.29
CTTCGGAA	0.243
AAATAAGT	0.295
ATTGTTTA	0.296
ATCCGGAA	0.403
ATCAATTG	0.252
CACCGACG	-0.0189
ATAATATC	0.28
TAAACTAA	0.271
ATTATCTG	0.218
ACAGAGTC	-0.176
GTGCGCAC	0.0505
CCGGATGA	0.289
CAGGAGGC	-0.202
GATGATCA	0.0749
CATTATTA	0.243
ATAGGTTC	0.143
CTGGAATC	-0.00413
CAGATTAA	0.291
CGTAGTCA	-0.186
CCTTTCTC	-0.11
AATTAAAT	0.276

Sequence	PBM E-score
AACTCTCT	0.0664
GCTTAATA	0.0557
GCTACGCC	-0.239
CTTAATGA	-0.0192
CTTCAGAA	-0.028
GGTAATTA	0.175
AGCAGTCC	-0.182
AATTTACT	0.311
CAGATTAG	-0.134
GAAATAAA	0.247
AGTATATC	0.213
AATATTCT	0.248
ATTCTTCC	0.471
CTGTCTCC	0.00722
AAATAGAT	0.289
ATAAAGAA	0.291
CCGGGTCG	-0.279
ATTGAAAT	0.296
AATTTCCG	0.325
